Laboratory results reported in PubChem BioAssay AID1159580 (chemical genetic matrix, 2015).
Among all 5,500 compounds or so, about 2,000 (36%) were called active. Another 18% or so got no clear call; they are omitted. Cut-off read from the data, not from the text of the source: active = normalized growth mostly below about 0.91 (no sharp cut-off); inconclusive = no clear call, values can overlap the other calls; inactive = mostly above about 0.92. The list shows a part of the results.

Assay: chemical genetic growth profiling, strain panel (AID 1159580);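 note: tested at 20 µM; growth read once vehicle control cultures reached saturation at 30 °C; 1 = growth at the plate median or of vehicle wells; lower values mean less growth of the strain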
Conditions: growth OD

Measured: normalized growth

NC(N)=NOCC[C@H](N)C(=O)O
inactive: S. cerevisiae deletion strains, locus YJR043C, strain POL32, hits give low values 1 | S. cerevisiae deletion strains, locus YJR075W, strain HOC1, hits give low values 0.983 | S. cerevisiae deletion strains, locus YKL009W, strain mrt4, hits give low values 0.971 | S. cerevisiae deletion strains, locus YKL068W, hits give low values 0.978 | S. cerevisiae deletion strains, locus YKL085W, strain MDH1 (second series), hits give low values 0.969 | S. cerevisiae deletion strains, locus YKL085W, strain MDH1, hits give low values 0.969 | S. cerevisiae deletion strains, locus YKL160W, strain elf1, hits give low values 1.01 | S. cerevisiae deletion strains, locus YKL190W, strain CNB1, hits give low values 0.995 | S. cerevisiae deletion strains, locus YKR001C, strain vps1, hits give low values 1 | S. cerevisiae deletion strains, locus YKR026C, strain gcn3, hits give low values 1.01 | S. cerevisiae deletion strains, locus YKR091W, strain srl3, hits give low values 1.01 | S. cerevisiae deletion strains, locus YLL001W, strain dnm1, hits give low values 1.01 | S. cerevisiae deletion strains, locus YLL026W, hits give low values 1.01 | S. cerevisiae deletion strains, locus YLL041C, strain sdh2, hits give low values 1.01 | S. cerevisiae deletion strains, locus YLR027C, strain aat2, hits give low values 1.01 | S. cerevisiae deletion strains, locus YLR039C, strain RIC1, hits give low values 0.933 | S. cerevisiae deletion strains, locus YLR058C, strain SHM2, hits give low values 0.984 | S. cerevisiae deletion strains, locus YLR102C, strain apc9, hits give low values 0.988 | S. cerevisiae deletion strains, locus YLR221C, strain rsa3, hits give low values 1.02 | S. cerevisiae deletion strains, locus YLR258W, strain gsy2, hits give low values 1.01 | S. cerevisiae deletion strains, locus YLR262C, strain YPT6 (second series), hits give low values 1.02 | S. cerevisiae deletion strains, locus YLR262C, strain YPT6, hits give low values 0.954 | S. cerevisiae deletion strains, locus YLR268W, strain sec22, hits give low values 1.03 | S. cerevisiae deletion strains, locus YLR320W, strain mms22, hits give low values 1.02 | S. cerevisiae deletion strains, locus YLR330W, strain CHS5, hits give low values 0.977 | S. cerevisiae deletion strains, locus YLR342W, strain FKS1 (second series), hits give low values 1.01 | S. cerevisiae deletion strains, locus YLR342W, strain FKS1, hits give low values 0.992 | S. cerevisiae deletion strains, locus YLR357W, strain rsc2, hits give low values 1.03 | S. cerevisiae deletion strains, locus YLR370C, strain arc18, hits give low values 1.02 | S. cerevisiae deletion strains, locus YLR371W, strain rom2, hits give low values 0.964 | S. cerevisiae deletion strains, locus YLR384C, strain iki3, hits give low values 1.01 | S. cerevisiae deletion strains, locus YLR418C, strain cdc73, hits give low values 1.02 | S. cerevisiae deletion strains, locus YML016C, strain PPZ1, hits give low values 0.992 | S. cerevisiae deletion strains, locus YML032C, strain rad52, hits give low values 0.976 | S. cerevisiae deletion strains, locus YML120C, strain ndi1, hits give low values 1.02 | S. cerevisiae deletion strains, locus YML124C, strain tub3, hits give low values 0.996 | S. cerevisiae deletion strains, locus YMR058W, strain fet3, hits give low values 1 | S. cerevisiae deletion strains, locus YMR078C, strain ctf18, hits give low values 0.998 | S. cerevisiae deletion strains, locus YMR125W, strain sto1, hits give low values 1 | S. cerevisiae deletion strains, locus YMR129W, hits give low values 1.02 | S. cerevisiae deletion strains, locus YMR205C, strain PFK2, hits give low values 1.01 | S. cerevisiae deletion strains, locus YMR223W, strain ubp8, hits give low values 0.976 | S. cerevisiae deletion strains, locus YMR231W, strain pep5, hits give low values 1.02 | S. cerevisiae deletion strains, locus YMR263W, strain SAP30, hits give low values 1.01 | S. cerevisiae deletion strains, locus YMR307W, strain GAS1, hits give low values 1.06 | S. cerevisiae deletion strains, locus YNL067W, strain RPL9B, hits give low values 1.02 | S. cerevisiae deletion strains, locus YNL071W, strain lat1, hits give low values 1.01 | S. cerevisiae deletion strains, locus YNL128W, strain TEP1, hits give low values 0.992 | S. cerevisiae deletion strains, locus YNL153C, strain GIM3, hits give low values 1.03 | S. cerevisiae deletion strains, locus YNL209W, strain ssb2, hits give low values 1 | S. cerevisiae deletion strains, locus YNL233W, strain BNI4, hits give low values 1.03 | S. cerevisiae deletion strains, locus YNL248C, strain rpa49, hits give low values 1.02 | S. cerevisiae deletion strains, locus YNL250W, strain rad50, hits give low values 0.961 | S. cerevisiae deletion strains, locus YNL271C, strain bni1, hits give low values 0.973 | S. cerevisiae deletion strains, locus YNL298W, strain CLA4, hits give low values 0.989 | S. cerevisiae deletion strains, locus YNL307C, strain MCK1, hits give low values 1 | S. cerevisiae deletion strains, locus YNL322C, strain KRE1 (second series), hits give low values 1.01 | S. cerevisiae deletion strains, locus YNL322C, strain KRE1, hits give low values 0.984 | S. cerevisiae deletion strains, locus YNR049C, strain mso1, hits give low values 1.01 | S. cerevisiae deletion strains, locus YNR052C, strain pop2, hits give low values 0.974 | S. cerevisiae deletion strains, locus YOL006C, strain TOP1, hits give low values 1.07 | S. cerevisiae deletion strains, locus YOL012C, strain htz1 1.13 | S. cerevisiae deletion strains, locus YOL147C, strain pex11, hits give low values 0.986 | S. cerevisiae deletion strains, locus YOR001W, strain rrp6, hits give low values 1.03 | S. cerevisiae deletion strains, locus YOR061W, strain CKA2, hits give low values 0.991 | S. cerevisiae deletion strains, locus YOR069W, strain VPS5, hits give low values 0.994 | S. cerevisiae deletion strains, locus YOR070C, strain gyp1, hits give low values 1.02 | S. cerevisiae deletion strains, locus YOR080W, strain dia2, hits give low values 1.02 | S. cerevisiae deletion strains, locus YOR083W, strain WHI5, hits give low values 1 | S. cerevisiae deletion strains, locus YOR106W, strain vam3, hits give low values 1.01 | S. cerevisiae deletion strains, locus YOR136W, strain idh2, hits give low values 0.988 | S. cerevisiae deletion strains, locus YOR144C, strain elg1, hits give low values 0.989 | S. cerevisiae deletion strains, locus YOR184W, strain ser1, hits give low values 0.971 | S. cerevisiae deletion strains, locus YOR265W, strain rbl2, hits give low values 1.01 | S. cerevisiae deletion strains, locus YOR270C, strain vph1, hits give low values 1.04 | S. cerevisiae deletion strains, locus YOR290C, strain snf2, hits give low values 1.02 | S. cerevisiae deletion strains, locus YOR316C, strain cot1, hits give low values 0.992 | S. cerevisiae deletion strains, locus YPL051W, strain arl3, hits give low values 1.01 | S. cerevisiae deletion strains, locus YPL055C, strain LGE1, hits give low values 1.02 | S. cerevisiae deletion strains, locus YPL078C, strain atp4, hits give low values 1.02 | S. cerevisiae deletion strains, locus YPL106C, strain sse1, hits give low values 1.03 | S. cerevisiae deletion strains, locus YPL240C, strain hsp82, hits give low values 1 | S. cerevisiae deletion strains, locus YPL241C, strain CIN2, hits give low values 0.993 | S. cerevisiae deletion strains, locus YPR119W, strain clb2, hits give low values 0.996 | S. cerevisiae deletion strains, locus YPR141C, strain kar3, hits give low values 0.988 | S. cerevisiae deletion strains, locus YPR163C, strain tif3, hits give low values 0.983 | S. cerevisiae deletion strains, locus YPR167C, strain met16, hits give low values 0.985 | S. cerevisiae deletion strains, strain wtn01, hits give low values 0.999 | S. cerevisiae strains, strain wild type, hits give low values 0.992
